Calls of active or inactive are those of the source. How the source made its calls: active means hit-call score of the fitted dose curve at least 0.9, where 1 is the maximum; inactive means score below 0.9.
Target: CCAAT/enhancer-binding protein beta (Homo sapiens) (UniProt P17676)
Assay: ATG_C_EBP_CIS: Attagene CIS-FACTORIAL HepG2 Assay for human CCAAT/Enhancer Binding Protein (C/EBP) beta (AID 2282927)
Conditions: HepG2 Attagene cis-factorial transcription factor reporter; actives raise or lower the signal
Summary of the method: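 Following a 24 h incubation with test chemical, transfected HepG2 cells yielded RNA whose reporter transcripts were quantified by RT-PCR and fluorescent capillary electrophoresis, with DMSO serving as baseline for bidirectional fitting.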

CCAAT/enhancer-binding protein beta (Homo sapiens), sequence (P17676 whole entry, looked up): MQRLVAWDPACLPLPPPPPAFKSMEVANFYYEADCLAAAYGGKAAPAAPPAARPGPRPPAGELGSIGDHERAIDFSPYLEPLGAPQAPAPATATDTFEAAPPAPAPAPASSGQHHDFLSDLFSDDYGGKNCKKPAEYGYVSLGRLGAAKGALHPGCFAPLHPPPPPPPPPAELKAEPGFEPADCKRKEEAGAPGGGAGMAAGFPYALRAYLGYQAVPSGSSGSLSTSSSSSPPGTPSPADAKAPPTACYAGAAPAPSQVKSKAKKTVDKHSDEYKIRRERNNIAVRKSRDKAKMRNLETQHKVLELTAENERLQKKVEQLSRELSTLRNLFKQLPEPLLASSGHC

SMILES | outcome
Nc1c(Oc2ccccc2)cc(O)c2c1C(=O)c1ccccc1C2=O | inactive
Clc1cc(C(Cl)(Cl)Cl)cnc1Cl | inactive
CCOC(=O)c1ccccc1S(=O)(=O)NC(=O)Nc1nc(Cl)cc(OC)n1 | inactive
CN(N=O)C(N)=O | inactive
CC(C)=CC1C(C(=O)OCc2cccc(Oc3ccccc3)c2)C1(C)C (centres undefined) | inactive
CC(C)CP(=S)(S)CC(C)C | inactive
C=CCN=C=S | inactive
O=C(Nc1ccc(Br)cc1)c1cc(Br)cc(Br)c1O | inactive
CC(C)C(C)(N)C#N (centres undefined) | inactive
CCOP(=S)(OCC)Oc1ccc(Cl)cc1Cl | inactive
O=NN1CCCCCCC1 | inactive
CCCCCCCCCCBr | inactive
CS(=O)(=O)c1ccc(C(=O)C2C(=O)CCCC2=O)c(Cl)c1COCC(F)(F)F | inactive
c1ccc2sc(SNC3CCCCC3)nc2c1 | inactive
CCCCCCCCCCCCN(C)C | inactive
O=c1[nH]c(=O)n(Cl)c(=O)n1Cl | inactive
Nc1cccnc1 | inactive
CC(c1ccccc1)(c1ccc(O)cc1)c1ccc(O)cc1 | inactive
Cl[C@H]1OCCO[C@@H]1Cl | inactive
OC(Cc1ccccc1Cl)(Cn1[nH]cnc1=S)C1(Cl)CC1 (centres undefined) | inactive

SMILES | outcome
CC1(C)[C@H](C(=O)O[C@H](C#N)c2cccc(Oc3ccccc3)c2)[C@@H]1/C=C(\Cl)C(F)(F)F | inactive
ClCCCCl | inactive
CCCCS(=O)(=O)Cl | inactive
Cc1ccccc1OP(=O)(Oc1ccccc1C)Oc1ccccc1C | inactive
O=C(NC(=O)c1c(F)cccc1F)Nc1cc(Cl)c(F)c(Cl)c1F | inactive
COc1ccc([N+](=O)[O-])cc1O | inactive
COC(=O)c1cc(Oc2ccc(Cl)cc2Cl)ccc1[N+](=O)[O-] | inactive
O=NN1CCOCC1 | inactive
C=CC(Cl)CCl (centres undefined) | inactive
CCOC(=O)OC1=C(c2cc(C)ccc2C)C(=O)NC12CCC(OC)CC2 (centres undefined) | inactive
CCCSP(=S)(OCC)Oc1ccc(SC)cc1 (centres undefined) | inactive
ClCc1ccccc1CCl | inactive
O=C(O)COc1ccc(Cl)cc1 | inactive
C1CCC(C2CCCCC2)CC1 | inactive
Nc1ccc(-c2ccccc2)cc1 | inactive
O=S(=O)(Oc1ccc(Cl)cc1)c1ccc(Cl)cc1 | inactive
NC(=O)c1ccc(N)nc1 | inactive
O=C=Nc1ccc(Cl)cc1 | inactive
CN(CCCC(O)c1cccnc1)N=O (centres undefined) | inactive

Source: PubChem BioAssay (EPA / NIEHS)
